Out of some 1,400 compounds screened, about 600 (43%) were called active. So high a share suggests a set chosen from earlier hits. Only a sample is shown. A number with no mark means an inactive call. No stated cut-off is given here; in the data, active means inhibition above about 17%; inactive means the rest.

The subject of this test is methionyl-tRNA synthetase (Trypanosoma brucei brucei). The experiment in a line: T. brucei MetRS inhibitors, orthogonal assay for T. brucei MetRS inhibitor project, biochemical, fluorescence polarization (AID 651607).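 Further: 0% = vehicle wells.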 The conditions noted are these: purified T. brucei MetRS, at 11.9 µM, hits give high values. (In general: In fluorescence polarisation assays a small probe gives low polarisation when free and higher when bound to something large.)
For `COc1ccc(OCC(O)CNC(=O)Nc2ccc(Cl)cc2)cc1` (stereo not drawn), the inhibition was 51% (active).
The figure for `CCCCCCCC[n+]1cccc(C(=O)N2c3c(nc(N)[nH]c3=O)NC(C)C2C)c1` (stereo not drawn) is 13.1%.
Regarding `COC(=O)/C(=C\Nc1ccccc1)NC(=O)c1ccc(Cl)cc1Cl`, the inhibition was 59.6% (active).
The figure for `O=[N+]([O-])c1ccc(N2CCN(c3ccc(O)cc3)CC2)c(Cl)c1` is 8.79%; for `Cc1ccc(S(=O)(=O)c2c[nH]c3ccc(Cl)cc3c2=O)cc1` it is 60.6% (active); for `Clc1ccccc1SCc1nc2ccccc2[nH]1` it is -1.51%.
The figure for `CCO[C@@H]1OC(C(=O)NCc2nc3ccccc3[nH]2)=C[C@H](C2CCCCC2)[C@H]1CCCO` is 17.2% (active); for `COc1ccc(NC(=O)C(NC(C)=O)C(=O)NCc2ccccc2Cl)cc1` (stereo not drawn) it is 1.33%; for `O=C(NNc1cc(Cl)cc(Cl)c1)c1c(F)cccc1Cl` it is 37.3% (active).
Then `Cc1ccc(S(=O)(=O)c2c[nH]c3ccc(C)cc3c2=O)cc1`, with 20.1% (active); and `O=C(CC(=O)Nc1ccc(Cl)c(Cl)c1)N/N=C/c1ccc(O)cc1`, with 30.8% (active); and `c1ccc2cc3c(NCCN4CCOCC4)ccnc3cc2c1`, with 25.4% (active).
`CC(C)OCCCNc1ncnc2c1[nH]c1ccc(F)cc12`: the inhibition is 80.6% (active).
The figure for `Cc1ccc(CNC(=O)CSc2nnc3c(n2)[nH]c2ccc(F)cc23)cc1` is 51.8% (active).
Then `CCCCN1C[C@H](c2ccc(Br)cc2)[C@@H](CC(=O)Nc2ccc(Br)cc2)C1=O`, with 33.1% (active).
For the compound `CCN(CC)C(=O)C(=O)c1cn(CC(=O)NCc2ccc3c(c2)OCO3)c2ccccc12`, the inhibition was 50.9% (active).
Consider `O=C(NCc1cccc(CNC(=O)Nc2cccc(O)c2)c1)Nc1cccc(O)c1`, for which the inhibition is 8.48%.
The figure for `Oc1[nH]c2ccc(Br)cc2c1N=Nc1nn[nH]n1` is 13.7%.
For `O=C(CSCC(=O)Nc1cccc([N+](=O)[O-])c1)Nc1ccccc1`, the inhibition is 8.38%.
The figure for `Fc1ccc(NC(=S)N2CCc3[nH]c4ccccc4c3C2)cc1` is 18.4% (active); for `Cc1c(CN2CCC(CO)(CCOc3ccccc3)CC2)[nH]c2ccc(Cl)cc12` it is 20.1% (active); for `OCCNc1nc2ccccc2n1-c1ncnc2sc3c(c12)CCC3` it is 12.1%.
The figure for `O=C(CSc1nc2ccccc2[nH]1)N/N=C/C=C\c1ccccc1[N+](=O)[O-]` is 12.7%.
Then `O=C(Cn1c(NCCO)nc2ccccc21)c1ccc(Cl)cc1Cl`, with -2.79%.
For `O=C(Cn1c2[n+](c3ccc(C(F)(F)F)cc31)CCCCC2)Nc1c(F)cccc1F`, the inhibition is 9.23%.
The figure for `O=C1CCCN1CCCNc1ncnc2c1[nH]c1ccccc12` is 28.8% (active); for `O=C(O)c1ccc(NS(=O)(=O)c2ccc3c(c2)C(=O)c2cc(S(=O)(=O)Nc4ccc(C(=O)O)cc4)ccc2-3)cc1` it is 1%.
Then `O=C(OCc1nc2ccccc2[nH]1)C1CCCCC1`, with 9.3%; and `O=S(=O)(c1ccc(Br)cc1)N1CCC(c2nc3ccccc3[nH]2)CC1`, with 4.17%.
Then `Cc1ccc(NC(=O)C(C)c2cccc(C(=O)c3ccccc3)c2)cc1` (stereo not drawn), with 65.3% (active).
Regarding `CC(=O)c1ccc(NC(=O)c2ccc(-n3cncn3)c([N+](=O)[O-])c2)cc1`, the inhibition was 50.4% (active).
Then `CN(C(=O)CSc1nnc(Nc2ccccc2)s1)C1CCS(=O)(=O)C1` (stereo not drawn), with -4.02%; and `CSc1nsc(NC(=O)Nc2ccccc2)n1`, with 18.2% (active); and `O=C(O)CCn1c(O)c(C=C2N=c3ccccc3=N2)sc1=S`, with 17.1% (active).
Then `O=C(Nc1ccccc1)Nc1nnc(COc2ccccc2F)s1`, with 23.8% (active); and `c1ccc2cc3[nH]c(CN4CCCCC4)nc3cc2c1`, with 3.4%.
`Cc1ccc(-c2cnc(C(O)c3cc(Cl)cc(Cl)c3)[nH]2)cc1` (stereo not drawn): the inhibition is 43.7% (active).
Then `CN(C(=O)CSc1nnc(-c2c[nH]c3ccccc23)o1)C1CCS(=O)(=O)C1` (stereo not drawn), with 15.7%.
In the case of `Cn1c(CCCOc2ccc(Cl)cc2Cl)n[nH]c1=S`, the inhibition was 11.9%.
Then `CCCCN(C)Cc1c(C)[nH]c2ccc(Cl)cc2c1=O`, with 39.9% (active); and `OC(c1cc(Cl)cc(Cl)c1)c1ncc(-c2ccccc2C(F)(F)F)[nH]1` (stereo not drawn), with 58.3% (active).
The figure for `COc1ccc(-c2[nH]ncc2/C=N/NC(=O)c2cc(Br)ccc2O)c(OC)c1` is 15.2%; for `O=C(/C(=N\O)n1cncn1)c1ccc(Br)cc1Br` it is 4.41%.
The figure for `CCCCCn1nnnc1-c1nc2cc3ccccc3cc2[nH]c1=O` is 24.4% (active); for `O=C(Nc1ccc(S(=O)(=O)Nc2ncccn2)cc1)c1cncc(Br)c1` it is -0.88%; for `CC(=N\NC(=O)c1cc(Br)ccc1O)/C(=N/O)C(=O)Nc1ccccc1` it is 4.72%.
As to `COC(=O)CN1C(=S)N(c2ccccc2)C(=O)C1CC(=O)Nc1ccc(Cl)cc1` (stereo not drawn), the inhibition is 15%.
The figure for `O=C(Cc1ccc(S(=O)(=O)N2CCOCC2)s1)Nc1ccc(Br)c(C(F)(F)F)c1` is 27.2% (active); for `Cc1ccccc1OCC(=O)NNC(=O)c1ccc(-n2cncn2)c([N+](=O)[O-])c1` it is 11.1%.
The figure for `COc1ccccc1-n1c(SCC(=O)Nc2ccc(Cl)cc2)nc(O)c(Cc2ccccc2)c1=O` is 57.9% (active).
Then `O=S(=O)(NCc1ccc(Cl)cc1Cl)c1cccs1`, with 13.7%; and `O=C(NCCN1CCOCC1)c1ccccc1N1C(=O)[C@@H]2Cc3c([nH]c4ccccc34)C(c3cccc(Cl)c3)N2C1=O` (stereo partly drawn), with 13.3%; and `O=C(NCC(O)c1nc2ccccc2[nH]1)c1ccc(Br)cc1` (stereo not drawn), with 17.1% (active).
As for `O=C(Nc1cccc([N+](=O)[O-])c1)N1CCc2ccccc2C1`, the inhibition is 11.1%.
The figure for `CC(C)(C)c1ccc(/C=C2\SC(=O)N=C2N)cc1` is 22.6% (active); for `Cc1cc(C)cc(NC(=O)N(C)Cc2ccccc2)c1` it is 4.52%; for `O=C(NNC(=O)c1ccc(-n2cncn2)c([N+](=O)[O-])c1)c1ccccc1` it is 32% (active).
The figure for `NS(=O)(=O)c1ccc(CCNC(=O)Nc2ccc(Cl)cc2)cc1` is 21.5% (active).
For `NC1=NC(=O)S/C1=C\c1ccc(O)cc1`, the inhibition was 16%.
Then `CCN1CCCC1CNc1ncnc2c1[nH]c1ccc(F)cc12` (stereo not drawn), with 31.6% (active); and `Cc1ccc(S(=O)(=O)N(C)C)cc1NC(=O)c1ccc(-n2cncn2)c([N+](=O)[O-])c1`, with 34.4% (active).
On to `c1ccc(CN=C2Nc3ccccc3CS2)nc1`, for which the inhibition is 5.74%.
Then `Clc1ccc(-c2cc(C3CCNCC3)[nH]n2)c(Cl)c1`, with 21.7% (active); and `COc1ccc(CCn2ccc(O)c(Cc3ccc(Cl)cc3Cl)c2=O)cc1OC`, with 2.44%; and `S=c1[nH]nc(CSCc2ccc(Cl)cc2Cl)n1-c1ccccc1`, with 2.4%.
Consider `Cc1ccc(N2C(=O)CC(NCc3ccc4c(c3)OCO4)C2=O)cc1Cl` (stereo not drawn), for which the inhibition is 55.8% (active).
Turning to `O=C(Nc1ccc(Cl)cc1)N1CCc2[nH]c3ccccc3c2C1`, the inhibition is 8.86%.
Then `Cc1ccc(O)c(CNc2nc3ccccc3[nH]2)c1`, with 77.9% (active).

Broadly, the inhibition is the relative decrease from the control value, in per cent.

Values taken from PubChem BioAssay AID651607 (The Scripps Research Institute Molecular Screening Center, 2012).
